{"source": "PubChem BioAssay", "note": "Unmarked numbers belong to inactive results. Active and inactive are the calls of the source.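 Rule for the calls: active = inhibition above the hit cutoff set in the earlier primary screen (cut at about 27% in these data); inactive = the rest.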", "data": [{"molecular_target": "Protein phosphatase methylesterase 1 (Homo sapiens) (UniProt Q9Y570)", "sequence (Q9Y570 whole entry, looked up)": "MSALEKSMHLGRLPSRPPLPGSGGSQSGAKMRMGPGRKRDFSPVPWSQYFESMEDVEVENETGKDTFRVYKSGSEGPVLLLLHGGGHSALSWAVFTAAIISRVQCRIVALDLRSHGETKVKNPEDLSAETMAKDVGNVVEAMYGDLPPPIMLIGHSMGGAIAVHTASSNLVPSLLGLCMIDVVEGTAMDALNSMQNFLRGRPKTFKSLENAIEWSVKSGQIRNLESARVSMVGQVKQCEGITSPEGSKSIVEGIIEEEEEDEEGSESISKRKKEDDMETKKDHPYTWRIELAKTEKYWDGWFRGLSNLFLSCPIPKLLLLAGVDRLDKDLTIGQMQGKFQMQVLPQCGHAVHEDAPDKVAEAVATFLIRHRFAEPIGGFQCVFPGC", "assay": "PME-1 inhibitor activity retest, confirmation, biochemical, fluorescence polarization, FP-Rh probe, triplicate (AID 2171);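 note: 0% = enzyme with DMSO and 100% = wells lacking PME-1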", "conditions": "recombinant PME-1, FP-Rh probe fluorescence polarization; at 5.9 µM; hits give high values", "values": [{"smiles": "Cc1ccc2[nH]c3c(N4CCc5ccccc5C4)ncnc3c2c1", "inhibition": "30.5% (active)"}, {"smiles": "Cc1ccccc1NC1=C/C(=N\\S(=O)(=O)c2ccc(C(=O)O)cc2)c2ccccc2C1=O", "inhibition": "40% (active)"}, {"smiles": "COc1cc(/C=N/Nc2nc3ccccc3s2)cc([N+](=O)[O-])c1O", "inhibition": "72.5% (active)"}, {"smiles": "Cc1cc(C)c2[nH]c(O)c(N=NC(=O)c3cc4c(s3)CCCC4)c2c1", "inhibition": "31.9% (active)"}, {"smiles": "Cc1[nH]c2ccccc2c1N=Nc1ccccc1C(=O)O", "inhibition": "20.8%"}, {"smiles": "CCC1(C)Cc2c(sc3nc(NN)n(C)c(=O)c23)CO1", "note": "(stereo not given)", "inhibition": "-1.24%"}, {"smiles": "COc1ccc(C2Nc3cccc4cccc(c34)N2)cc1Br", "inhibition": "15.1%"}, {"smiles": "CCc1ccc(OC)c(S(=O)(=O)Nc2ccc(Cc3ccncc3)cc2)c1", "inhibition": "31.8% (active)"}, {"smiles": "Cc1c(C(=O)OC/C(O)=C(\\C#N)c2nc3ccccc3[nH]2)oc2ccccc12", "inhibition": "-5.29%"}, {"smiles": "COc1ccc(N/N=C(\\C=N\\O)C(=O)c2ccc(OC)cc2)cc1", "inhibition": "58.9% (active)"}, {"smiles": "N#CC(C#N)=NNc1ccc(S(=O)(=O)N2CCCCC2)cc1", "inhibition": "14.8%"}, {"smiles": "Fc1cccc2sc(Nc3nc4cc5c(cc4s3)OCO5)nc12", "inhibition": "76.3% (active)"}, {"smiles": "O=C(O)c1ccccc1Nc1cccc(OCc2ccc3ccccc3n2)c1", "inhibition": "20%"}, {"smiles": "COCCN=c1scc(-c2cc(OC)c(OC)c(OC)c2)n1/N=C/c1c(C)[nH]c2ccccc12", "inhibition": "18.7%"}, {"smiles": "CCc1ccc(S(=O)(=O)/N=C2/C=C(Sc3ncn[nH]3)C(=O)c3ccccc32)cc1", "inhibition": "52.9% (active)"}, {"smiles": "Cc1[nH]c2c(C(=O)N3CCCC(CCC(=O)NCc4ccccc4F)C3)cccc2c1C", "note": "(stereo not given)", "inhibition": "39.7% (active)"}, {"smiles": "O=C(O)c1ccc(-c2ccc(/C=N/Nc3ccc([N+](=O)[O-])cc3)o2)cc1", "inhibition": "33.5% (active)"}, {"smiles": "CC1(C)CC(=O)C2=C(C1)N(CCN1CCOCC1)C1=C(C(=O)CC(C)(C)C1)C2c1cccc(F)c1", "inhibition": "25.2%"}, {"smiles": "C#CCN1c2ccccc2Sc2cccnc21", "inhibition": "1.92%"}, {"smiles": "Oc1ccc(-c2cnc(-c3ccc(O)cc3)nc2)cc1", "inhibition": "16.1%"}, {"smiles": "C/C(=N\\Nc1ccc(C(=O)O)cc1)c1ccc2c(c1)Nc1ccccc1S2", "inhibition": "30.5% (active)"}, {"smiles": "Cc1ccc2nsnc2c1NS(=O)(=O)c1c(C)ccc2nsnc12", "inhibition": "22.3%"}, {"smiles": "Oc1cccc(NC(=S)N=Nc2c(O)[nH]c3ccc(Br)cc23)c1", "inhibition": "42% (active)"}, {"smiles": "C=CCn1c(SCC(=O)N2CCCC2=O)nc2sc(CC)cc2c1=O", "inhibition": "11.2%"}, {"smiles": "CCN(CC)S(=O)(=O)c1cc(NC(=O)C(C)N2CCN(c3ccccn3)CC2)ccc1C", "note": "(stereo not given)", "inhibition": "18.6%"}, {"smiles": "O=[N+]([O-])c1cc(Br)c(O)c(/C=N/Nc2nnnn2-c2cccc3ccccc23)c1", "inhibition": "43.7% (active)"}, {"smiles": "COC(=O)N1C(=O)[C@](c2ccccc2)(C2CCCCC2)N1C(=O)OC", "inhibition": "76.6% (active)"}, {"smiles": "COc1cccc(NC(=O)Nc2ccc3c(c2)N(C)C(=O)CS3)c1", "inhibition": "9.42%"}, {"smiles": "C=CCOc1ccc(/C=N/NC(=O)c2cc3c(OC)cc(OC)cc3[nH]2)cc1", "inhibition": "24.4%"}, {"smiles": "Nc1cc(C(=O)O)c(N)c2c1C(=O)c1ccccc1C2=O", "inhibition": "96.8% (active)"}, {"smiles": "CCN(CC)c1ccc(S(=O)(=O)N2CCOCC2)cc1NC(=O)CN1CCN(Cc2ccccc2)CC1", "inhibition": "72.3% (active)"}, {"smiles": "CCOC(=O)CSc1nc2cc3c(cc2cc1C#N)OCCO3", "inhibition": "20.1%"}, {"smiles": "Cc1ccc(N/N=C(\\C#N)C(N)=S)c(C)c1", "inhibition": "57.9% (active)"}, {"smiles": "N#CCC(=O)Nc1ccc(C(=O)OCC(=O)Nc2ccccc2Sc2ccccc2)cc1", "inhibition": "-19%"}, {"smiles": "COc1ccccc1/C=C/C=N/n1c(-c2cc(-c3ccccc3)n[nH]2)n[nH]c1=S", "inhibition": "23.4%"}, {"smiles": "CCc1nnc(NC(=O)c2sc3nc4c(cc3c2N)CCCCCC4)s1", "inhibition": "16.3%"}, {"smiles": "COc1cc(N=Nc2cccc(S(N)(=O)=O)c2)c2ccccc2c1N", "inhibition": "33.1% (active)"}, {"smiles": "COc1cc(OC)c2cc(C(=O)N/N=C/c3ccccc3O)[nH]c2c1", "inhibition": "19.1%"}, {"smiles": "Oc1cccc(Nc2nc(O)c(/C=C3\\C=Nc4ccccc43)s2)c1", "inhibition": "-7.79%"}, {"smiles": "CCN(CC)S(=O)(=O)c1ccc(Cl)c(NC(=O)COC(=O)c2ccc(O)cc2)c1", "inhibition": "24.9%"}]}]}
